# Data taken from PubChem BioAssay (NCI).
# About 83,000 compounds went through this panel and 20% of them were active in at least one assay; those are over-represented in the sample as a whole.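 48-hour exposure, single concentration, 96-well plates; percent growth endpoint where 0 means no net growth. Active: below 10.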 Unmarked numbers belong to inactive results. Activity calls are given as the source filed them.
# Test system: HL-60(TB) leukemia
# Assay: NCI-60 one-dose screen, 48 h (100 = growth as untreated, 0 = no growth, -100 = all killed)
# Details: 10 µM unless noted
row,Structure (SMILES),growth
1,O=C(c1ccc(Cl)cc1)N1CCCCC1,98.7%
2,C#CCOc1nc(C)cc(C)c1C#N,89.5%
3,CN(C)Cc1ccc(NC(=O)c2cncc(C#Cc3cnc(N)c4ncccc34)c2)cc1C(F)(F)F,31.1%
4,CCOC(=O)N1CCN(S(=O)(=O)c2oc(-c3ccc(Cl)cc3)nc2C#N)CC1,56.4%
5,CCOC(=O)C/C(=N\Nc1cc(=O)[nH]c2ccc(C)cc12)C(=O)OCC,92%
6,N=C(N)c1ccc(-c2ccc(-c3ccccc3)s2)nc1,16.6%
7,O=C(/C=C/c1ccc(Cl)cc1)c1ccc(-n2cc(CN3CCN(c4cc5c(cc4F)c(=O)c(C(=O)O)cn5C4CC4)CC3)nn2)cc1,99%
8,Fc1ccc2nc(-c3nc(-c4ccccc4)n4ccccc34)[nH]c2c1,67.6%
9,Cc1nc2sc(C(=O)Nc3cccc(Br)c3C)c(N)c2cc1C(O)c1ccccc1 (stereo not given),-46.6% (active)
10,O=C1CN(Cc2ccc(C(=O)NO)cc2)C(=O)[C@@H](Cc2ccccc2)N1,130%
11,O=S(=O)(Oc1ccc(-c2ccc3sccc3c2)cc1)c1ccc(F)cc1,97.1%
12,O=C(O)c1cccc2c1-c1ccc(Cl)cc1C2,78.1%
13,COC1=CC(c2ccc[nH]2)=N/C1=C\c1[nH]c(C)c(C(=O)OC(C)C)c1C,2.29% (active)
14,CCOC(=O)c1cn2ncnc(Oc3ccc(NC(=O)NC4CC4)c(Cl)c3)c2c1C,83.5%
15,CC[C@]1(O)CC2CN(CCc3c([nH]c4ccccc34)[C@@](C(=O)OC)(c3cc4c(cc3OC)N(C)[C@H]3[C@@](O)(C(=O)OC)[C@H](OC(C)=O)[C@]5(CC)C=CCN6CC[C@]43[C@@H]65)C2)C1 (stereo not given in full),2.87% (active)
16,CC(C)=C1CCC(C)C/C1=N\N=C(N)N (stereo not given),104%
17,COc1cc(-c2nc(C(=O)NCC(=O)NO)nn2-c2ccc(Cl)cc2)cc(OC)c1OC,97.4%
18,COc1cc(-c2csc(NC(=O)Nc3cc(C(F)(F)F)cc(C(F)(F)F)c3)n2)cc(OC)c1OC,12%
19,CC/C=C\C[C@H]1C/C=C2/C(=O)C(Cl)=C[C@@H]2C/C=C\CCCC(=O)O1,-6.91% (active)
20,N#Cc1nnn(-c2ccc(S(N)(=O)=O)cc2)c1NC(=O)CCl,77.5%
21,O=c1[nH]c(=O)[nH]c(=S)[nH]1,102%
22,C/C(=N\Nc1ccccc1)c1ccc(NC2=CC(=O)c3ccccc3C2=O)cc1,80.6%
23,C=C(C)[C@@H]1CC[C@]2(C)[C@H](CC(=O)N[C@H]3[C@@H]4C[C@](C)(C(=O)OC)CC[C@]4(C)CC[C@]32C)[C@@]1(C)CCC#N,83.1%
24,COc1ccc(/C=C2\SC(=Nc3ccccc3)NC2=O)cc1,-70.8% (active)
25,COc1ccc(Cl)cc1NC(=O)c1cc2c([nH]1)-c1nc(NC(=O)C(C)C)sc1CC2,90.9%
26,Cc1nccc2c3ccc(OCc4cn(-c5ccccc5)nn4)cc3n(CCCc3ccccc3)c12,30.1%
27,c1coc2occoc=2o1,102%

row,Structure (SMILES),growth
1,N#C/C(=C\c1ccc(Br)cc1)n1nnc2c(F)cccc21,0.171% (active)
2,O=c1ccc2ccc(OCCN3CCCCC3)cc2o1,-28% (active)
3,NCCCNc1nc2ccccc2c2c(=O)c3cc(F)ccc3sc12,-28.1% (active)
4,COC(=O)C1C(O)C(C)C(O)C(C)C=C(C)C2=C3C(=C(C)C(=O)c4c(O)c(c(C)c(OC(C)=O)c43)NC(=O)C(C)=C/C=C\C(C)C(O)C(C)C1O)OCO2 (stereo not given),141%
5,CC(O)CCC(C)[N+](=O)[O-] (stereo not given),96.9%
6,CCOc1cccc(/C=N/NC(=O)c2ccc(Nc3ccnc(C(F)(F)F)c3)cc2)c1O,37.7%
7,COc1ccc(Nc2c3ccccc3nc3ccccc23)cc1,12.8%
8,N#Cc1nn(-c2cc(=O)[nH]c3ccc(Br)cc23)c(N)c1C#N,-11.2% (active)
9,CN1C(=O)N(C)C2C1NN=c1s/c(=C\c3ccc([N+](=O)[O-])cc3)c(=O)n12 (stereo not given),7.14% (active)
10,COc1ccc(C(=O)c2cc(OC)c(OC)c(OC)c2)cc1/C=C/C(=O)c1ccc(F)cc1,93.2%
11,COc1cc(C2NC(c3ccc(Cl)cc3)C(C)/C(=N/NC(N)=S)C2C)cc(OC)c1OC (stereo not given),79.9%
12,O=C(Cc1csc2nc(-c3ccc(Cl)cc3)cn12)N/N=C/c1ccccc1O,-3.5% (active)
13,Cc1cc(O)cc(-c2nn(C)cc2-c2cc(N3CCOCC3)nc(-c3cccnc3)n2)c1,14.8%
14,COc1ccc(/C=C(/C(=O)N2CCN(Cc3ccccc3)CC2)c2cc(OC)c(OC)c(OC)c2)cc1O,22.9%
15,O=C(/C=C\c1ccc2ccccc2n1)c1cc(Cl)ccc1O,89.8%
16,CC[C@H]1CCC/C=C/[C@@H]2C[C@H](O)C[C@H]2[C@H](O)/C=C/C(=O)O1,-0.414% (active)
17,CC(Cc1cccc(C(F)(F)F)c1)NCCOC(=O)c1ccccc1 (stereo not given),102%
18,Nc1cc2c(cc1Cl)-c1ccc([N+](=O)[O-])cc1/C2=N\O,89.5%
19,NS(=O)(=O)c1ccc(N2CC(c3nc4ccccc4[nH]3)CC2=O)cc1 (stereo not given),99.4%
20,COc1ccc(Cl)cc1NC(=O)C(Br)C(Br)C(=O)O (stereo not given),1.26% (active)
21,O=C(CSc1nc2ccc([N+](=O)[O-])cc2[nH]1)Nc1ccc(Br)cc1,39.4%
22,CCCCCOc1ccc(C(=O)/C(Br)=C/C(=O)O)cc1,69.3%
23,COC(=O)[C@H](C)NC(=O)c1ccc(NC(=O)c2[nH]c(C)c(Cl)c2Cl)c(OCCN)c1,95.2%
24,COC(=O)[C@H]1CCCN1C(=O)[C@H]1CCCN1C(=O)[C@H](Cc1c[nH]c2ccccc12)NC(=S)Nc1cc(C(F)(F)F)cc(C(F)(F)F)c1,53.4%
25,c1csc(-c2nc(-c3cc4ccccc4c(N4CCOCC4)n3)cs2)c1,121%
26,CC(=O)Oc1cccc(OC(C)=O)c1OC(C)=O,103%
27,O=C1/C(=C\c2cccn2Cc2ccc(Cl)cc2)c2ccccc2N1c1c(Cl)cccc1Cl,79.7%

row,Structure (SMILES),growth
1,COc1ccc(/C=C2\N=C3Sc4cc(Cl)ccc4C(=O)N3C2=O)cc1,92.4%
2,Cc1cc2nc3c(=O)[nH]c(=O)nc-3n(CC=O)c2cc1C,-55.8% (active)
3,COc1cc2nc3sc(C(=O)Nc4ccc(C(=O)OC(C)C)cc4)c(C(=O)Nc4ccc(Cl)cc4C)n3c(=O)c2cc1OC,90.2%
4,CN(C)c1ccc(/C=C(\C#N)c2nc3ccccc3n2C)cc1,1.21% (active)
5,CCN(CC)CCOc1ccc2ccc(=O)oc2c1,3.42% (active)
6,COc1ccc(C(=O)c2sc3nc(-c4ccccc4OC)ccc3c2N)cc1OC,13.9%
7,COc1ccc(CCN2COc3c([C@@H](C)CCC=C(C)C)ccc(C)c3C2)cc1OC,29.1%
8,COC(=O)C(C)[C@H]1CC[C@@H]2[C@]1(C)CC=C1[C@]23C=C[C@]2(C[C@@H](OC(C)=O)CC[C@]12C)C(C(=O)OC)C3C(=O)OC (stereo not given in full),66.9%
9,Cc1ccc(NC(=O)c2sc3nc(C)c(Br)c(C)c3c2N)cc1,95.2%
10,COC(=O)c1ccc2c(C(=Nc3ccc(N(C)C(=O)CN4CCN(C)CC4)cc3)c3ccccc3)c(O)[nH]c2c1,70.8%
11,COc1ccc(-n2nc(C(=O)NCC(=O)Nc3nc4cc(OC)ccc4s3)c3ccccc3c2=O)cc1,61.7%
12,CCOC(=O)/C(=C/c1c(-c2ccccc2)[nH]c2ccccc12)C(=O)c1ccc(Cl)cc1,-10.6% (active)
13,COc1ccccc1/C=N\NC(=S)Nc1ccc(F)cc1,94.5%
14,C=C(C)[C@@H]1CC[C@]2(C(=O)NCC(=O)O)CC[C@]3(C)[C@H](CC[C@@H]4[C@@]5(C)Cc6c([nH]c7ccccc67)C(C)(C)[C@@H]5CC[C@]43C)[C@@H]12,101%
15,Nc1nc(N)c2c(n1)NC(c1cccc(Nc3ccnc4cc(C(F)(F)F)ccc34)c1)CC(c1ccc(Br)cc1)=N2 (stereo not given),43.1%
16,CCC(=O)C(CC)c1cccc(OC)c1 (stereo not given),97.5%
17,C=CCn1c(SCC(=O)Nc2ccc(/C(C)=N/O)cc2)nnc1-c1cc(-c2ccc(S(N)(=O)=O)cc2)nc2ccccc12,7.74% (active)
18,COc1ccc(-c2nc(Nc3ccc(-c4nc5ccccc5[nH]4)cc3)nc(N3CCOCC3)n2)cc1,-46% (active)
19,O=C1c2ccc3c4c(ccc(c24)C(=O)N1CCCNCc1ccccc1F)C(=O)N(CCCNCc1ccccc1F)C3=O,-59% (active)
20,O=C(c1ccccc1)N(CCc1ccc(Cl)cc1)C(=S)N(C(=O)c1ccccc1)c1ccccc1,90.3%
21,O=S(=O)(/N=c1/n(-c2ccccc2)nc2n1CCN2C1=NCCN1)c1ccc(-c2ccccc2)cc1,136%
22,O=c1[nH]c(Cl)nc2c1cnn2-c1ccccc1,-2.45% (active)
23,C=C(C)[C@@H]1CC[C@]2(COC(=O)c3ccccc3C(=O)O)CC[C@]3(C)[C@H](CC[C@@H]4[C@@]5(C)CCCNC(C)(C)[C@@H]5CC[C@]43C)[C@@H]12,6.45% (active)
24,CCCCN1CCN(c2ccc3nc(-c4ccc5nc(-c6ccc(C(F)(F)F)cc6)[nH]c5c4)[nH]c3c2)CC1,-58.7% (active)
25,COc1c(O[C@@H]2OC(CO)[C@H](O)[C@H](O)C2O)cc2oc3cc(O)c(CC=C(C)C)c(O)c3c(=O)c2c1CC=C(C)C (stereo not given in full),94.4%
26,COc1nc2ccccc2cc1-c1nc2c(cnn2-c2ccccc2)c(=O)[nH]1,11.2%
